CIT2-GFP yeast: alters CIT2-GFP fluorescence in TOR pathway yeast screen; S. cerevisiae CIT2-GFP strain, flow cytometry, 3 h; 100 means same as DMSO wells; GFP response vs DMSO, % at 10 µM; actives 0.065% (n = 320,000);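 active = GFP response relative to DMSO above a set limit, near the screen mean plus 3 SD, cut at about 150% in these data; inconclusive = Fewer than 70 cells measured for a yeast strain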;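 also: ratio of well median GFP fluorescence to mean of DMSO wells on the plate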
AGP1-GFP MLPCN: modulators of TOR pathway AGP1-GFP in S. cerevisiae; AID 2066; S. cerevisiae AGP1-GFP multiplex flow cytometry, 3 h; GFP as percent of DMSO wells; GFP response vs DMSO, % at 10 µM; actives 0.02% (n = 320,000);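 active = GFP response relative to DMSO above a set limit, near screen average plus 3 SD, cut at about 150% in these data; inconclusive = fewer than 70 cells counted for the yeast strain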;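 also: median GFP channel fluorescence of the gated AGP1 strain per well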
MEP2-GFP yeast: alters MEP2-GFP fluorescence in TOR pathway yeast screen; S. cerevisiae MEP2-GFP strain, flow cytometry GFP, 3 h; 100% = DMSO control level; GFP response vs DMSO, % at 10 µM; actives 0.51% (n = 330,000);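 active = GFP response versus DMSO above a set limit, roughly screen mean plus 3 SD, cut at about 180% in these data; inconclusive = fewer than 70 cells counted for a yeast strain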;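 also: median GFP fluorescence of the barcode-gated MEP2-GFP cells per well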
RPL19A TOR yeast: alters RPL19A-GFP fluorescence in TOR pathway yeast screen | actives 0.3% (n = 330,000) | percent response vs DMSO, % at 10 µM | S. cerevisiae RPL19A-GFP strain, flow cytometry, 3 h; active compounds read low;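 active = percent response vs DMSO below 50%; inconclusive = fewer than 70 events counted for the yeast strain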;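 also: median channel GFP fluorescence of the barcoded RPL19A-GFP strain; ratio of sample median GFP to plate DMSO average so 100% = DMSO; lower means less RPL19A-GFP as with rapamycin TOR inhibition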
LAP4 TOR yeast: yeast TOR pathway LAP4-GFP modulation; GFP response vs DMSO, % at 10 µM; S. cerevisiae LAP4-GFP multiplex, flow cytometry GFP, 3 h; median GFP as percent of DMSO wells; actives 0.34% (n = 320,000);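 active = GFP response vs DMSO above a set limit, about the screen mean plus 3 SD, cut at about 150% in these data; inconclusive = under 70 cell events counted for the yeast strain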
* hit, by the source's call; [ ] = remark or other dose. An excerpt weighted towards active compounds, which were near 0.89% of everything screened.

What do the screens show for `Cc1ccc(C(=O)CCS(=O)(=O)c2ccc(Br)cc2)cc1`?
CIT2-GFP yeast: 159*[may fluoresce green]; AGP1-GFP MLPCN: 119; MEP2-GFP yeast: 106; RPL19A TOR yeast: 93; LAP4 TOR yeast: 104

What do the screens show for `Cc1ccc(C)c(SCC(=O)c2ccc[nH]2)c1`?
CIT2-GFP yeast: 113; AGP1-GFP MLPCN: 112; MEP2-GFP yeast: 118; RPL19A TOR yeast: 111; LAP4 TOR yeast: 105

What do the screens show for `CCN1C(=O)/C(=C\N2CCN(C)CC2)SC1=S`?
CIT2-GFP yeast: inconclusive; AGP1-GFP MLPCN: inconclusive; MEP2-GFP yeast: 332*[may fluoresce violet]; RPL19A TOR yeast: 42*[may fluoresce violet]; LAP4 TOR yeast: 87

What do the screens show for `Cc1cccc(OCCCSc2nc3ccc(C)cc3[nH]2)c1`?
CIT2-GFP yeast: 83; AGP1-GFP MLPCN: 91; MEP2-GFP yeast: 98; RPL19A TOR yeast: 95; LAP4 TOR yeast: 162*

Results for Cc1cc(NS(=O)(=O)c2ccc(NS(=O)(=O)c3cc(C)c(Cl)cc3Cl)cc2)no1 ?
CIT2-GFP yeast: 154*[may fluoresce green]; AGP1-GFP MLPCN: 116; MEP2-GFP yeast: 117; RPL19A TOR yeast: 100; LAP4 TOR yeast: 108

How did Cc1cc(=O)oc2cc(NC(=O)CCOc3ccccc3)ccc12 do in these assays?
CIT2-GFP yeast: inconclusive; AGP1-GFP MLPCN: inconclusive; MEP2-GFP yeast: 255*[may fluoresce violet]; RPL19A TOR yeast: 38*[may fluoresce violet]; LAP4 TOR yeast: 61

Results for O=C(CN1C(=O)NC2(CCCC2)C1=O)N1CCN(S(=O)(=O)c2ccccc2[N+](=O)[O-])CC1 ?
CIT2-GFP yeast: 90; AGP1-GFP MLPCN: 104; MEP2-GFP yeast: 97; RPL19A TOR yeast: 96; LAP4 TOR yeast: 113

Results for Cc1ccnc(NS(=O)(=O)c2ccc3ccccc3c2)n1 ?
CIT2-GFP yeast: 97; AGP1-GFP MLPCN: 97; MEP2-GFP yeast: 103; RPL19A TOR yeast: 103; LAP4 TOR yeast: 97

What do the screens show for `O=C(O)c1ccc(O)cc1O`?
CIT2-GFP yeast: 91; AGP1-GFP MLPCN: 111; MEP2-GFP yeast: 104; RPL19A TOR yeast: 105; LAP4 TOR yeast: 111

Results for CC1=CC(c2ccccc2)n2nc(N3C(=O)CCC3=O)nc2N1 (configuration not stated) ?
CIT2-GFP yeast: 104; AGP1-GFP MLPCN: 110; MEP2-GFP yeast: 110; RPL19A TOR yeast: 98; LAP4 TOR yeast: 99

What do the screens show for `O=C(NCc1cccc(C(F)(F)F)c1)c1ccc2c(c1)OCCO2`?
CIT2-GFP yeast: 99; AGP1-GFP MLPCN: 97; MEP2-GFP yeast: 108; RPL19A TOR yeast: 100; LAP4 TOR yeast: 99

How did COc1ccc(S(=O)(=O)N2c3ccccc3NC(=O)CC2C)cc1 (configuration not stated) do in these assays?
CIT2-GFP yeast: 149; AGP1-GFP MLPCN: 113; MEP2-GFP yeast: 101; RPL19A TOR yeast: 91; LAP4 TOR yeast: 116

How did CCOc1ccc(NC(=O)CN(C)C(=O)CCCc2nc3ccccc3c(=O)[nH]2)cc1OCC do in these assays?
CIT2-GFP yeast: 108; AGP1-GFP MLPCN: 110; MEP2-GFP yeast: 103; RPL19A TOR yeast: 101; LAP4 TOR yeast: 100

How did O=C(NCC1CCCO1)C1CCCN(S(=O)(=O)c2ccc(Cl)cc2)C1 (configuration not stated) do in these assays?
CIT2-GFP yeast: 105; AGP1-GFP MLPCN: 102; MEP2-GFP yeast: 106; RPL19A TOR yeast: 102; LAP4 TOR yeast: 103

Results for COc1ccc(/C=C/C(=O)NC(=S)NNC(=O)c2cccnc2)cc1 ?
CIT2-GFP yeast: 111; AGP1-GFP MLPCN: 107; MEP2-GFP yeast: 104; RPL19A TOR yeast: 103; LAP4 TOR yeast: 101

What do the screens show for `Cc1cccc(C(=O)NCC(=O)N2CCN(S(=O)(=O)c3ccc4c(c3)OCCO4)CC2)c1`?
CIT2-GFP yeast: 95; AGP1-GFP MLPCN: 104; MEP2-GFP yeast: 102; RPL19A TOR yeast: 107; LAP4 TOR yeast: 107

What do the screens show for `COc1ccc(C2=NN(c3ccccc3)C(c3ccc(OC)c(OC)c3)C2)cc1` (configuration not stated)?
CIT2-GFP yeast: inconclusive; AGP1-GFP MLPCN: 16; MEP2-GFP yeast: 183*[may fluoresce violet]; RPL19A TOR yeast: 77; LAP4 TOR yeast: 87

How did Cc1ccc2occ(C(c3nnnn3C3CCCC3)N3CCN(C(=O)c4ccco4)CC3)c(=O)c2c1 (configuration not stated) do in these assays?
CIT2-GFP yeast: 90; AGP1-GFP MLPCN: 91; MEP2-GFP yeast: 95; RPL19A TOR yeast: 98; LAP4 TOR yeast: 98

What do the screens show for `CC(C)[C@H](NC(=O)[C@@H]1CSC2c3ccccc3C(=O)N21)C(=O)NCc1ccncc1` (some centres not stated)?
CIT2-GFP yeast: inconclusive; AGP1-GFP MLPCN: inconclusive; MEP2-GFP yeast: 163; RPL19A TOR yeast: 27*[may fluoresce violet]; LAP4 TOR yeast: 89

What do the screens show for `Cc1ccc(S(=O)(=O)NCCC(=O)NCc2cccnc2)cc1`?
CIT2-GFP yeast: 97; AGP1-GFP MLPCN: 99; MEP2-GFP yeast: 97; RPL19A TOR yeast: 100; LAP4 TOR yeast: 104

Results for CCOC(=O)c1c(NC(=O)CN2CCCc3ccccc32)sc(C(C)=O)c1C ?
CIT2-GFP yeast: inconclusive; AGP1-GFP MLPCN: inconclusive; MEP2-GFP yeast: 213*[may fluoresce violet]; RPL19A TOR yeast: 54; LAP4 TOR yeast: 88

Results for COc1ccc(OC)c(NC(=O)CSc2nnc(-c3ccco3)n2-c2ccc(C(=O)O)cc2)c1 ?
CIT2-GFP yeast: inconclusive; AGP1-GFP MLPCN: inconclusive; MEP2-GFP yeast: 279*[may fluoresce violet]; RPL19A TOR yeast: 37*[may fluoresce violet]; LAP4 TOR yeast: 95

What do the screens show for `Cc1ccc(-n2ncc3c(=O)n(CC#N)cnc32)cc1C`?
CIT2-GFP yeast: inconclusive; AGP1-GFP MLPCN: inconclusive; MEP2-GFP yeast: 235*[may fluoresce violet]; RPL19A TOR yeast: 59; LAP4 TOR yeast: 62

How did COc1ccc(NC(=O)c2ccc(OCc3c(C)noc3C)c(OC)c2)cn1 do in these assays?
CIT2-GFP yeast: inconclusive; AGP1-GFP MLPCN: inconclusive; MEP2-GFP yeast: 190*[may fluoresce violet]; RPL19A TOR yeast: 53; LAP4 TOR yeast: 72

What do the screens show for `CCn1c(SCC(=O)OC2CCCCC2)nnc1-c1ccncc1`?
CIT2-GFP yeast: inconclusive; AGP1-GFP MLPCN: 21; MEP2-GFP yeast: 580*[may fluoresce violet]; RPL19A TOR yeast: 47*[may fluoresce violet]; LAP4 TOR yeast: 100

Results for Cc1ccc(F)cc1NC(=O)N1CCNC(=O)C1CC(=O)Nc1cc(Cl)ccc1Cl (configuration not stated) ?
CIT2-GFP yeast: 154*[may fluoresce green]; AGP1-GFP MLPCN: 115; MEP2-GFP yeast: 103; RPL19A TOR yeast: 91; LAP4 TOR yeast: 118

Results for Cc1ccc(CNC(=O)c2cn(C)c(=O)c3c2c2ccccc2n3C)o1 ?
CIT2-GFP yeast: inconclusive; AGP1-GFP MLPCN: inconclusive; MEP2-GFP yeast: 283*[may fluoresce violet]; RPL19A TOR yeast: 46*[may fluoresce violet]; LAP4 TOR yeast: 111

Results for CCCCNC(=O)[C@H]1N2C(=O)c3c(ccc(OC)c3OC)C2SC1(C)C (some centres not stated) ?
CIT2-GFP yeast: 92; AGP1-GFP MLPCN: 95; MEP2-GFP yeast: 102; RPL19A TOR yeast: 92; LAP4 TOR yeast: 103
